In the library only some 12% were active in any assay of this set; here they are far more common.
ROMK mod – modulates human ROMK potassium channel activity; P48048; Tet-inducible ROMK, thallium flux fluorescence; actives lie on both sides; B-score at 10 µM; actives 2% (n = 130,000);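 active means signal ratio slope over the read window, or its plate-corrected B-score, at least 3 SD from the plate mean, either direction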;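 further: B-score of the F/F0 ratio slope over 7 to 12 s after thallium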
Target sequence (P48048 whole entry, looked up): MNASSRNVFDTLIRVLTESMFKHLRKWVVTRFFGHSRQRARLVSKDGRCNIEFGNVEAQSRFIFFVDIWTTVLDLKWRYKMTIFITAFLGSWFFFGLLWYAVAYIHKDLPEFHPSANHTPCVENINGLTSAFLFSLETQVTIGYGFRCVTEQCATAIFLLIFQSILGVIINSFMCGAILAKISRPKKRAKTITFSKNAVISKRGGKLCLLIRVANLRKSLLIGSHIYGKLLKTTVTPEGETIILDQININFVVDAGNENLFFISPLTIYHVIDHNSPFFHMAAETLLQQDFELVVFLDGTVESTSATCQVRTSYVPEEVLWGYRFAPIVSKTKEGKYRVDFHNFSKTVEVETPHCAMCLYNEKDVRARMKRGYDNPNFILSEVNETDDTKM
L major viab – inhibitors of Leishmania major promastigote growth; Leishmania major promastigotes, resazurin fluorescence viability; inhibition, % at 10 µM; actives 9% (n = 200,000); in the data active means inhibition above about 50%;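 further: promastigotes grown with compound for 44 hours at 28 °C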
m-calpain inh – blocks pig calpain II enzyme activity. AID 1236. purified calpain II, fluorogenic peptide substrate, 30 min. actives 0.37% (n = 220,000). inhibition, % at 16 µM;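 active means inhibition above about 50%, limit read from the data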
WT yeast gro inh – growth inhibition of WT yeast, mitochondrial fusion screen; mitochondrial fusion phenotypic screen, WT strain; inhibition, % at 10 µM; actives 2.1% (n = 190,000); in the data active means inhibition above about 58%; tested in S. cerevisiae
Cl transport mod – modulates chloride dependent transport by human KCC2 | KCC2 cells, thallium flux FluoZin-2 fluorescence | B-score of Tl+ flux slope (higher = more flux/activation; lower = inhibition) at 10 µM | Q9H2X9 | actives 2.2% (n = 190,000);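 active means thallium flux slope and its plate-corrected score both differing from the plate sample mean at a set confidence after two filtering rounds, in either direction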;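 further: slope of fluorescence scaled to starting intensity during 10 to 20 s after thallium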
* marks the source's active call; other numbers are inactive results; i = inactive; nt = no result shown.

SMILES	ROMK mod	L major viab	m-calpain inh	WT yeast gro inh	Cl transport mod
CCCCOc1ccc(CCN)cc1Cl	nt	89.5*	17.0	14.0	0.486
CCOC(=O)c1c(C)[nH]c(C(=O)C(C)N2CCCC2)c1C (stereo not drawn)	-0.971	-3.7	-5.0	9.7	0.284
O=[N+]([O-])c1ccc(N2CCNCC2)cc1N1CCCCCC1	-2.68	99.2*	0.1	-1.6	1.51
COc1cc(C2NCc3ccccc3-n3cccc32)ccc1O (stereo not drawn)	nt	5.3	-4.7	8.3	0.728
CN1CCN(c2ccc([N+](=O)[O-])c(N3CCCCC3)c2)CC1	-0.411	93.7*	-15.7	-9.9	-1
COc1ccc(CCNC(=O)c2c(N)n(CCN3CCOCC3)c3nc4ccccc4nc23)cc1OC	nt	100.4*	-186.7	-14.1	-0.351
Cc1ccsc1C(=O)C1CCCN(Cc2cnc(N3CCCC3)s2)C1 (stereo not drawn)	-0.0202	-3.5	0.7	-0.8	-0.135
COc1ccccc1CN1CCN(C(=O)COc2ccccc2)CC1	nt	-4.9	-5.8	-6.6	-0.538
CN1CCN(c2ccc([N+](=O)[O-])c(N)c2)CC1	-0.34	52.0*	20.7	-15.7	-0.0652
CCCCCCn1c(N)c(C(=O)NCCN2CCOCC2)c2nc3ccccc3nc21	nt	-0.5	i	85.7*	nt
COc1ccc(-n2c(O)c(/C(C)=N/N3CCCCCC3)c(=O)[nH]c2=O)cc1	0.12	nt	-5.3	nt	0.756
O=[N+]([O-])[N-][n+]1cnn(Cc2ccccc2)c1	1.19	-8.0	23.0	3.3	2.68
Nc1cc(N2CCNCC2)ccc1[N+](=O)[O-]	-1.31	1.1	15.8	2.0	-0.548
COc1ccc(C(=O)C2CCCN(Cc3cnc(C)s3)C2)cc1OC (stereo not drawn)	0.199	81.4*	3.4	-9.4	nt
Cc1oc(-c2ccccc2)nc1CN1C(=O)C(C)N=C(c2ccccc2F)c2cc(Cl)ccc21 (stereo not drawn)	-1.53	93.7*	-30.6	79.7*	-0.644
COc1cccc(CN2CCN(C(=O)COc3ccc4ccccc4c3)CC2)c1	-1.56	47.9	9.9	14.7	-1.37
COc1ccccc1Cn1c(SCC(=O)C(C)(C)C)nc2cc(C(=O)N3CCC4(CC3)OCCO4)ccc2c1=O	0.274	56.5*	-41.5	8.3	-2.18
N#Cc1ccc(OCC(=O)N2CCN(Cc3ccc4c(c3)OCO4)CC2)cc1	-0.802	75.9*	-20.4	-4.2	0.578
CC(C)C(=O)Nc1ccc(S(=O)(=O)N2CC3CC(C2)c2cccc(=O)n2C3)cc1 (stereo not drawn)	-0.297	-4.0	-6.2	1.7	0.646
Cn1c(O)c(C=NC2C(=O)C3(C)CCC2C3(C)C)c(=O)n(C)c1=O (stereo not drawn)	-0.753	-0.3	3.7	-3.4	nt
COc1ccc(OCC(=O)N2CCN(Cc3ccc4c(c3)OCO4)CC2)cc1	-1.36	63.6*	5.2	-4.1	0.0833
Cc1ncc(CN2CCCC(C(=O)c3cccc(Cl)c3)C2)s1 (stereo not drawn)	0.0714	85.0*	8.5	0.2	0.0919
O=C(COc1ccccc1)N1CCN(CC2CC3C=CC2C3)CC1 (stereo not drawn)	nt	90.7*	16.4	3.8	0.975
CN(C)c1ccc(NC(=O)CN2C(=O)CN=C(c3ccccc3)c3cc(Cl)ccc32)cc1	nt	33.6	0.7	16.9	-1.44
COc1cccc(CNC2CN3CCC2CC3)c1OC (stereo not drawn)	nt	-2.1	-2.8	-3.4	1.29
SMILES	ROMK mod	L major viab	m-calpain inh	WT yeast gro inh	Cl transport mod
CCCCCn1c(N)c(C(=O)NCCN2CCOCC2)c2nc3ccccc3nc21	0.0717	21.2	i	10.8	-0.0523
O=[N+]([O-])c1cc(F)c(N2CCCCCC2)cc1N1CCNCC1	-1.14	100.6*	12.9	9.8	-0.0735
Cc1ncc(CN2CCCC(C(=O)c3ccc(C(C)(C)C)cc3)C2)s1 (stereo not drawn)	-2.09	91.3*	26.0	31.5	nt
CC(C)(C)NC(=O)C1CC2CCCCC2CN1 (stereo not drawn)	-0.0264	-0.1	-17.1	-11.3	0.468
COc1ccc(C(=O)C2CCCN(Cc3cnc(C)s3)C2)c(OC)c1 (stereo not drawn)	1.05	86.9*	25.0	1.6	-0.161
O=P(OCC(F)(F)C(F)F)(N1CCOCC1)N1CCOCC1	-0.0672	2.7	-6.7	8.9	nt
COc1ccc(OCC(=O)N2CCN(Cc3ccc(SC)cc3)CC2)cc1	-0.739	84.3*	-36.4	-3.9	0.00583
CCOc1cc(CNCCc2c[nH]c3ccccc23)cc(Cl)c1OCC	-1.24	4.2	-3.5	86.2*	0.583
O=c1[nH]c(=S)[nH]c(O)c1CN1CCCCC1	1.23	-4.3	-13.0	-0.8	-0.116
COc1ccc(-n2cnc3cc(C(=O)N4CCC5(CC4)OCCO5)ccc32)cc1	1.7	-0.9	-14.3	3.3	0.515

Compound activity from PubChem BioAssay.
